Experimental findings from PMC7862700, “An all-to-all approach to the identification of sequence-specific readers for epigenetic DNA modifications on cytosine” are described below.

Assay in all cases: DAPPL (digital affinity profiling via proximity ligation, sequencing); 10 mM Tris-HCl pH 7.5, 50 mM NaCl, 1 mM DTT, 4% glycerol, room temperature, 30 min; GST-TFs on glutathione beads, 16-mer random dsDNA library, 0.1% formaldehyde crosslink after washing; high values mean tight binding
In assay [1] the target is T1, FEV (Homo sapiens, UniProt Q99581 1-238).
T1 sequence: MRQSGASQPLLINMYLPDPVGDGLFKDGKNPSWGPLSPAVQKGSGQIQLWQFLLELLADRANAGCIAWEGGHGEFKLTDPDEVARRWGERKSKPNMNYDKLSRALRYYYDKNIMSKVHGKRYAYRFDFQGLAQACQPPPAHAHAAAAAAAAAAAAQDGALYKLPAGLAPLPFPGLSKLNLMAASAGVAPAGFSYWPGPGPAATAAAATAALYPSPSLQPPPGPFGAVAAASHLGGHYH
To be noted: protein: recombinant; tags: N-terminal GST; dsDNA, one strand shown. In a few lines:
(§1)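 Binding signal is each hexamer's read frequency for a factor divided by its frequency in the tag-only sample. The factors were GST-fused human transcription factors from yeast, captured on glutathione beads, DNA-barcoded and pooled with that sample. Pools were incubated with 200 nmole of a random double-stranded 16-mer DNA library in Tris/NaCl/DTT/glycerol buffer at room temperature for 30 min, then washed, crosslinked with 0.1% formaldehyde, proximity-ligated with BsaI/T4 ligase (1 h, 37 °C), PCR-amplified and sequenced on an Illumina NextSeq500.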

Assay [2] addresses ETV5 (Homo sapiens, UniProt P41161 1-510). The settings on record: protein: recombinant; tags: N-terminal GST; dsDNA, one strand shown. In outline:
as §1

In assay [3] the target is HSF1 (Homo sapiens, UniProt Q00613 1-529). To be noted: protein: recombinant; tags: N-terminal GST; chain copies: 3; dsDNA, one strand shown. In a few lines: as §1
The target of assay [4] is T2, SPIC (Homo sapiens, UniProt Q8N5J4 1-248).
T2 sequence: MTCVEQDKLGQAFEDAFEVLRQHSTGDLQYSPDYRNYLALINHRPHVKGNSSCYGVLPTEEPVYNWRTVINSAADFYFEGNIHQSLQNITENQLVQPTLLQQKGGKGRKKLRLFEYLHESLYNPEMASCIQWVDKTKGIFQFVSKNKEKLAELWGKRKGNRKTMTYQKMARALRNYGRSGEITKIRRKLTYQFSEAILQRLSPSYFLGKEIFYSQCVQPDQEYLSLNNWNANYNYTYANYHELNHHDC
The settings on record: protein: recombinant; tags: N-terminal GST; dsDNA, one strand shown. In a few lines: as §1

Assay [5] deals with ELF4 (Homo sapiens, UniProt Q99607 1-663). To be noted: protein: recombinant; tags: N-terminal GST; dsDNA, one strand shown. In a few lines: as §1
Assay [6] has as its target T3, ELK4 (Homo sapiens, UniProt P28324-2 1-405).
T3 sequence: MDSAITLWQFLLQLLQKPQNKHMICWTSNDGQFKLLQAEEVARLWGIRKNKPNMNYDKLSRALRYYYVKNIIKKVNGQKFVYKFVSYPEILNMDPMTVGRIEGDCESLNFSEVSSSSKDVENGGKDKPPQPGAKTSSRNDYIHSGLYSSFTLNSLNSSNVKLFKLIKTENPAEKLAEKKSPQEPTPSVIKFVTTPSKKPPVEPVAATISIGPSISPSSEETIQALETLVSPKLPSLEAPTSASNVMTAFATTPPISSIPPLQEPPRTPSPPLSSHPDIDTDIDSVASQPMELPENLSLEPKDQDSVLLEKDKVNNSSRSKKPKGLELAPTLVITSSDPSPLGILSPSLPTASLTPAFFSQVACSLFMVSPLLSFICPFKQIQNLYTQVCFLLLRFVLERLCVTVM
To be noted: protein: recombinant; tags: N-terminal GST; dsDNA, one strand shown. In outline:
as §1

Assay [7] has as its target T4, ETV2 (Homo sapiens, UniProt O00321 1-342).
T4 sequence: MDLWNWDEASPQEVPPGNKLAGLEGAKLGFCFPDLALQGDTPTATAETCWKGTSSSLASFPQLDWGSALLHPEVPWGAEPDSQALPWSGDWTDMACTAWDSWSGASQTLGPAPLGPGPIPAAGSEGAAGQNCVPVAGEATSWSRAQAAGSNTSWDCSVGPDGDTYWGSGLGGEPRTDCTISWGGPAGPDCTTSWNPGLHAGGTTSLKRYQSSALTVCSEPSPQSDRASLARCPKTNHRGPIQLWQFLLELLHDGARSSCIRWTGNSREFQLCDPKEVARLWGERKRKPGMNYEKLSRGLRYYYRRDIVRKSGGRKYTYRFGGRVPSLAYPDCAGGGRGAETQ
The settings on record: protein: recombinant; tags: N-terminal GST; dsDNA, one strand shown. In a few lines: as §1

In assay [8] the target is T5, ELF3 (Homo sapiens, UniProt P78545 1-371).
T5 sequence: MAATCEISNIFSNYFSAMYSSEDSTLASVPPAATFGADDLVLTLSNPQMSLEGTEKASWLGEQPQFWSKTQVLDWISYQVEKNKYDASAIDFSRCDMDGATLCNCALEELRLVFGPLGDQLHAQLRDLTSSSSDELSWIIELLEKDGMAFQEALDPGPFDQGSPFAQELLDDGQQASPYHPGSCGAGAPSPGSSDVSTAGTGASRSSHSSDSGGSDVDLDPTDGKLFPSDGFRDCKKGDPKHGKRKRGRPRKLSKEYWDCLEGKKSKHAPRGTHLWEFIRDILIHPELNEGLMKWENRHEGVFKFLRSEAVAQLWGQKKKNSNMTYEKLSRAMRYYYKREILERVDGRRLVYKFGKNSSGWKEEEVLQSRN
To be noted: protein: recombinant; tags: N-terminal GST; dsDNA, one strand shown. In a few lines: as §1

For assay [9], the target named is CRX (Homo sapiens, UniProt O43186 1-299). The settings on record: protein: recombinant; tags: N-terminal GST; dsDNA, one strand shown. In a few lines:
as §1

In assay [10] the target is ETV1 (Homo sapiens, UniProt P50549 1-477). The settings on record: protein: recombinant; tags: N-terminal GST; dsDNA, one strand shown. In a few lines:
as §1

The target of assay [11] is T6, ERF (Homo sapiens, UniProt P50548 1-548).
T6 sequence: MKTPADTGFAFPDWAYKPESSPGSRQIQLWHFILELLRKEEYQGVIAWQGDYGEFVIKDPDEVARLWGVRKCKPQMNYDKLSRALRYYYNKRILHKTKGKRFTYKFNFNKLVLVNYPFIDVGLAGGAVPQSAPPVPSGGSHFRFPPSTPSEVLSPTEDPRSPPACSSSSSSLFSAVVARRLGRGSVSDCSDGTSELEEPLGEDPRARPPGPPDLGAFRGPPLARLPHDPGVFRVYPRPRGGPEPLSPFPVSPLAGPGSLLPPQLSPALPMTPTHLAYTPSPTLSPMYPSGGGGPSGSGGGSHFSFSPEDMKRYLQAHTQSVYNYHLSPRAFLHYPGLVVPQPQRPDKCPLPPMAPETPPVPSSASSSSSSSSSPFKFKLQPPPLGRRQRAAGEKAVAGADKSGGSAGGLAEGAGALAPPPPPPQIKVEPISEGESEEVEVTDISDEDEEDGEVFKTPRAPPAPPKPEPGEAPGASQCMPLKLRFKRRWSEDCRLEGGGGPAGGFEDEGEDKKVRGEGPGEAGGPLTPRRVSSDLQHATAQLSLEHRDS
The settings on record: protein: recombinant; tags: N-terminal GST; dsDNA, one strand shown. In a few lines:
as §1

The target of assay [12] is T7, ETV3L (Homo sapiens, UniProt Q6ZN32 1-361).
T7 sequence: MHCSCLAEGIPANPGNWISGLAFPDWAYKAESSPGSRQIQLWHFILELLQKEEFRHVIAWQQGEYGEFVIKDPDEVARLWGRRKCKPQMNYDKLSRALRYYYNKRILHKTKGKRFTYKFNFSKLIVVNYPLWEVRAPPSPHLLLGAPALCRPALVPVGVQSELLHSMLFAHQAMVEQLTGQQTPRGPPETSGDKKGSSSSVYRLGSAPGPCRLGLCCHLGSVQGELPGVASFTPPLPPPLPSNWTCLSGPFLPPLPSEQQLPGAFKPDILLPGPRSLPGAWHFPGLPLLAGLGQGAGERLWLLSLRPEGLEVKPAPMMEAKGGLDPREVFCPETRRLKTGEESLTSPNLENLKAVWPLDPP
The settings on record: protein: recombinant; tags: N-terminal GST; dsDNA, one strand shown. In outline: as §1

In assay [13] the target is T8, ETS2 (Homo sapiens, UniProt P15036 1-469).
T8 sequence: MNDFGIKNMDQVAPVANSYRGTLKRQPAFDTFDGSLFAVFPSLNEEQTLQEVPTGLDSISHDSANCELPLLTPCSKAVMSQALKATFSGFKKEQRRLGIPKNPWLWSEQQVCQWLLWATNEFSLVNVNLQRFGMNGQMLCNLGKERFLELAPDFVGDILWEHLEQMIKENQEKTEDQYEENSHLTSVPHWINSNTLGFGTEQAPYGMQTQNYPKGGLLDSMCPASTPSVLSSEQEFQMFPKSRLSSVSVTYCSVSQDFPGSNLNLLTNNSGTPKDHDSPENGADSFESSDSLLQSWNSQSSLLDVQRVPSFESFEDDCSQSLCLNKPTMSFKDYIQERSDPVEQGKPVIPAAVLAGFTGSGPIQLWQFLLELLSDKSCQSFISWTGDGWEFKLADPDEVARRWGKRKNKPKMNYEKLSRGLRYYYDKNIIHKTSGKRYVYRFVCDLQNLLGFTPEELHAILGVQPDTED
The settings on record: protein: recombinant; tags: N-terminal GST; dsDNA, one strand shown. In outline: as §1

For assay [14], the target named is T9, SPDEF (Homo sapiens, UniProt O95238 1-335).
T9 sequence: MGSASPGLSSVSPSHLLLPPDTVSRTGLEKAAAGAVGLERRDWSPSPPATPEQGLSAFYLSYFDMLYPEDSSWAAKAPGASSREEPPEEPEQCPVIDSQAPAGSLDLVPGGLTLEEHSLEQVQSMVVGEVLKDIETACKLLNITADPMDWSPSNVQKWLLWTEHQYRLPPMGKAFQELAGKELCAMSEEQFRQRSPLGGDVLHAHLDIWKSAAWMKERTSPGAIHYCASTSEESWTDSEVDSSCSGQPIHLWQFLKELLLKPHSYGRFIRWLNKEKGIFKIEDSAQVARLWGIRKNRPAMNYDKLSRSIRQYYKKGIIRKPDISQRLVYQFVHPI
To be noted: protein: recombinant; tags: N-terminal GST; dsDNA, one strand shown. In outline: as §1

In assay [15] the target is T10, ETV7 (Homo sapiens, UniProt Q9Y603 1-341).
T10 sequence: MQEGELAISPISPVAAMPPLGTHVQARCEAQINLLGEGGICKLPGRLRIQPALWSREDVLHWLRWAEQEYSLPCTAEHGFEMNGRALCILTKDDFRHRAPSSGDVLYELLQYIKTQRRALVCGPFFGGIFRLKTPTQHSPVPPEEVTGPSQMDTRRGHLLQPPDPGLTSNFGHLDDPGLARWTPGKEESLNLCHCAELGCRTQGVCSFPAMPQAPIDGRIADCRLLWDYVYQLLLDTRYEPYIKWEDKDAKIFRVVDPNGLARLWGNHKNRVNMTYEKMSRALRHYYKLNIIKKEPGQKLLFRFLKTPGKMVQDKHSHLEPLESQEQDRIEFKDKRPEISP
To be noted: protein: recombinant; tags: N-terminal GST; dsDNA, one strand shown. In a few lines:
as §1

Assay [16] has as its target T11, ELF5 (Homo sapiens, UniProt Q9UKW6-2 1-255).
T11 sequence: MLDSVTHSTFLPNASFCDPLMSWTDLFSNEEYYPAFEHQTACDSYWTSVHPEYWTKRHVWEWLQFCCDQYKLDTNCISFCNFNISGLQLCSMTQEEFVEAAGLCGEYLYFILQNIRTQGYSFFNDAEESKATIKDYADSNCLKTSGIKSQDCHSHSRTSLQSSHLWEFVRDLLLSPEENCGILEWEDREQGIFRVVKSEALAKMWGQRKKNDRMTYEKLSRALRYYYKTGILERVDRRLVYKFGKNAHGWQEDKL
To be noted: protein: recombinant; tags: N-terminal GST; dsDNA, one strand shown. In a few lines: as §1

For assay [17], the target named is T12, ETV3 (Homo sapiens, UniProt P41162-2 1-143).
T12 sequence: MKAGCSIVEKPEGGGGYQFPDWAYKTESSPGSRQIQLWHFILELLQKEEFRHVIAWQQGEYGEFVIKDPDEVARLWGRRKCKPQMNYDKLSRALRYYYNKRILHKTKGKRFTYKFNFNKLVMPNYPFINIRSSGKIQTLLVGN
To be noted: protein: recombinant; tags: N-terminal GST; dsDNA, one strand shown. In a few lines:
as §1

Assay [18] has as its target ETV6 (Homo sapiens, UniProt P41212 1-452). The settings on record: protein: recombinant; tags: N-terminal GST; dsDNA, one strand shown. In outline:
as §1

Sequence of ETV5 (P41161 whole entry): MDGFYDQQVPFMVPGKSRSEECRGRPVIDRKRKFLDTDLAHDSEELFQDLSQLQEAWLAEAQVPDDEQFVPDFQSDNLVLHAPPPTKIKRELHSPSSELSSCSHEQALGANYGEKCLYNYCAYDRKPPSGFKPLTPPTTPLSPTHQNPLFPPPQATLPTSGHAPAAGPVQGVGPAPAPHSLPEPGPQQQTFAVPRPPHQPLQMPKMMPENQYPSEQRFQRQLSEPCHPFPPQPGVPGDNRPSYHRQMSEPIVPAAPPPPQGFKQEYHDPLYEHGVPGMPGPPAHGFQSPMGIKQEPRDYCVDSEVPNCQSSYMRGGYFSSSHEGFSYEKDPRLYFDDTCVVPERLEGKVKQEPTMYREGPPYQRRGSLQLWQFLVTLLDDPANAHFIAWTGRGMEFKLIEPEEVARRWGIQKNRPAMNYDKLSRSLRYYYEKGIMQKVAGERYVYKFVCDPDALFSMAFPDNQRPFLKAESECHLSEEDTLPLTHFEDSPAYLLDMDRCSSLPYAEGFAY
Sequence of HSF1 (Q00613 whole entry): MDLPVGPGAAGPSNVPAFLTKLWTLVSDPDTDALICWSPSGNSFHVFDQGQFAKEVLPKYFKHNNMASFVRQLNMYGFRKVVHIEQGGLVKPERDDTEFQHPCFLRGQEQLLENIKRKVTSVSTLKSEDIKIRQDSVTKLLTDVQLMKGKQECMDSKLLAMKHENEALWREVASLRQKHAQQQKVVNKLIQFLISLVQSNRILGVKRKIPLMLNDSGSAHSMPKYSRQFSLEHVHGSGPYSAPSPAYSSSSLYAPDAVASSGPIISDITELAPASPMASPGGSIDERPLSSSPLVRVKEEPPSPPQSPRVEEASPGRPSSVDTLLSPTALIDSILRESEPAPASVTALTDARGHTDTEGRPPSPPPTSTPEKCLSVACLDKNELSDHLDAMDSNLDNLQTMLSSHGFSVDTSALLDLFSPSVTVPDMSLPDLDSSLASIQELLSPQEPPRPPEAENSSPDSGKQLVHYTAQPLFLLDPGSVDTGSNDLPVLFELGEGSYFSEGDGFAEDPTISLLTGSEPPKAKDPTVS
Sequence of CRX (O43186 whole entry): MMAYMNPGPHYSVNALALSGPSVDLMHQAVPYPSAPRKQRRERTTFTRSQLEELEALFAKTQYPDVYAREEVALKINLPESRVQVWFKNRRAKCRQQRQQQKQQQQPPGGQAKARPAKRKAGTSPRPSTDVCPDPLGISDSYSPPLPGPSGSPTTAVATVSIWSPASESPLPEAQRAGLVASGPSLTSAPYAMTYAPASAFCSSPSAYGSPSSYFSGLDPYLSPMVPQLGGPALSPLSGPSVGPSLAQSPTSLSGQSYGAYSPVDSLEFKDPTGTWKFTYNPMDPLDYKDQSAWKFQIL
Sequence of ETV6 (P41212 whole entry): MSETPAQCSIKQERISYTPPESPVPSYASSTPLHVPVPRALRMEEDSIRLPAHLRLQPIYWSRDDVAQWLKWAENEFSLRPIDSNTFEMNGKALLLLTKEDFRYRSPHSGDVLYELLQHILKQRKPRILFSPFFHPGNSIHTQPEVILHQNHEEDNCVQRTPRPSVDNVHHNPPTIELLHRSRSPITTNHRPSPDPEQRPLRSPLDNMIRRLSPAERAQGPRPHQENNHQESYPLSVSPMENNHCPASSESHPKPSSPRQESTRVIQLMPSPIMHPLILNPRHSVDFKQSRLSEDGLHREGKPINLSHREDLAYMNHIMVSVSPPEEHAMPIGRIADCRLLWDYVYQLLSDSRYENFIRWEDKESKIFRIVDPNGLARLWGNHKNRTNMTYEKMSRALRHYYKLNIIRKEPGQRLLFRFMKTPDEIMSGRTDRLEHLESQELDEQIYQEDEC
Sequence of ELF4 (Q99607 whole entry): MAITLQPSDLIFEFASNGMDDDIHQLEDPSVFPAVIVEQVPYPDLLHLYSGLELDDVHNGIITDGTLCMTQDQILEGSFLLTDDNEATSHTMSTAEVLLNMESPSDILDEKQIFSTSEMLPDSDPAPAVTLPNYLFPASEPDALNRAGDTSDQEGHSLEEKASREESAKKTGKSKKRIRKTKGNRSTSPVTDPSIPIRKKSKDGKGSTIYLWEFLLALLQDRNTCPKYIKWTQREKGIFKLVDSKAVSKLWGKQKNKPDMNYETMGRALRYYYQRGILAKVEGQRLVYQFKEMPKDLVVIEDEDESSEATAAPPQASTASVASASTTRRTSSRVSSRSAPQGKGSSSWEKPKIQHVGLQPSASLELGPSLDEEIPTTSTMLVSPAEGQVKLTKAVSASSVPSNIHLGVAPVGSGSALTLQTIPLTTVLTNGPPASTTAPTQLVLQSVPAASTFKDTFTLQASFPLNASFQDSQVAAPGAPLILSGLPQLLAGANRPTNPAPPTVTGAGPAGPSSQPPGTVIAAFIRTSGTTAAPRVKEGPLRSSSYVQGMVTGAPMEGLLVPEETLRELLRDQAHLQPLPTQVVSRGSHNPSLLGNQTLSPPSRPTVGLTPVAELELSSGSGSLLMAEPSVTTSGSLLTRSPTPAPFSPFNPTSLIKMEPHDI
Sequence of ETV1 (P50549 whole entry): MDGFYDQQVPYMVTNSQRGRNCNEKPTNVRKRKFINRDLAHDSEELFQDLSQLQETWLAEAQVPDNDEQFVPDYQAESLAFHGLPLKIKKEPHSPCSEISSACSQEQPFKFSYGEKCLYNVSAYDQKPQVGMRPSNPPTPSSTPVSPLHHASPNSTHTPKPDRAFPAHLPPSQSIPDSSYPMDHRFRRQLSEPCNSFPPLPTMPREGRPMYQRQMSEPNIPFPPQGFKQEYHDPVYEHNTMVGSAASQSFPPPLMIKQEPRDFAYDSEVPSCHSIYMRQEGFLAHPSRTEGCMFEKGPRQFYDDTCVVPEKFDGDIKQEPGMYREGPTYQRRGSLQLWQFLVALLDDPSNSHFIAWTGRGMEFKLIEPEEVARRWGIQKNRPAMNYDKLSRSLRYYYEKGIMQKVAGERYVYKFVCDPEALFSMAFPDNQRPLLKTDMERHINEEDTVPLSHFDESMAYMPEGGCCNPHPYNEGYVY

Take ACGTCC: the binding signal in [1] is 1.81 fold enrichment (6-mer frequency, TF over GST control); in [2] it was 1.65 fold enrichment (6-mer frequency, TF over GST control); in [3], 1.07 fold enrichment (6-mer frequency, TF over GST control); in [4], 1.59 fold enrichment (6-mer frequency, TF over GST control); in [5] it was 1.54 fold enrichment (6-mer frequency, TF over GST control); in assay [6], 1.46 fold enrichment (6-mer frequency, TF over GST control). Moreover, the binding signal in assay [7] is 1.39 fold enrichment (6-mer frequency, TF over GST control); in assay [8] it was 1.39 fold enrichment (6-mer frequency, TF over GST control); in assay [9], 1.01 fold enrichment (6-mer frequency, TF over GST control); in assay [10], 1.63 fold enrichment (6-mer frequency, TF over GST control); in [11], 1.49 fold enrichment (6-mer frequency, TF over GST control); in assay [12] it was 1.59 fold enrichment (6-mer frequency, TF over GST control). In addition, the binding signal in assay [13] is 1.64 fold enrichment (6-mer frequency, TF over GST control); in assay [14], 2.11 fold enrichment (6-mer frequency, TF over GST control); in assay [15], 1.61 fold enrichment (6-mer frequency, TF over GST control); in assay [16], 1.77 fold enrichment (6-mer frequency, TF over GST control); in assay [17], 1.61 fold enrichment (6-mer frequency, TF over GST control); in assay [18] it was 1.74 fold enrichment (6-mer frequency, TF over GST control).
